Assay results from PubChem BioAssay AID1159580 (chemical genetic matrix, 2015).
Several values for one entry are separate records, joined by “and”; a condition that tells them apart may be missing. Equal values may be shown once. The campaign covered roughly 5,500 compounds. About 2,000 (36%) were called active. Another 18% or so got no clear call; they are omitted. Rule as the data show it: active = normalized growth mostly below about 0.91 (no sharp cut-off); inconclusive = no clear call, values can overlap the other calls; inactive = mostly above about 0.92. The list shows a part of the results.

Assay: chemical genetic growth profiling, strain panel (AID 1159580);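 also: tested at 20 µM; growth read once vehicle control cultures reached saturation at 30 °C; 1 = growth at the plate median or of vehicle wells; lower values mean less growth of the strain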
Settings: S. cerevisiae deletion strains, growth OD

Measured: normalized growth

NCCc1c[nH]c2ccccc12
inactive: locus YAL013W, strain DEP1, hits give low values 0.983 and 0.988 | locus YAL021C, strain ccr4, hits give low values 0.967 | locus YAL026C, strain drs2, hits give low values 0.96 | locus YAL030W, strain snc1, hits give low values 0.969 | locus YAL040C, strain CLN3, hits give low values 1.08 | locus YBL061C, strain skt5, hits give low values 0.959 | locus YBR009C, strain hhf1, hits give low values 0.988 | locus YBR021W, strain FUR4, hits give low values 1.01 | locus YBR023C, strain chs3, hits give low values 0.945 | locus YBR171W, strain sec66, hits give low values 0.955 | locus YBR229C, strain ROT2, hits give low values 0.954 | locus YBR231C, strain swc5, hits give low values 0.962 | locus YBR279W, strain paf1, hits give low values 0.942 | locus YCL011C, strain gbp2, hits give low values 0.945 | locus YCL016C, strain dcc1, hits give low values 0.98 | locus YCL029C, strain bik1, hits give low values 0.994 | locus YCL061C, strain MRC1 (second series), hits give low values 0.998 | locus YCL061C, strain MRC1, hits give low values 0.967 | locus YCL069W, strain vba3, hits give low values 0.973 | locus YCR088W, strain abp1, hits give low values 0.967 | locus YDL005C, strain med2, hits give low values 0.974 | locus YDL035C, strain GPR1, hits give low values 0.977 | locus YDL040C, strain nat1, hits give low values 0.96 | locus YDL074C, strain BRE1, hits give low values 1 | locus YDL101C, strain DUN1, hits give low values 0.987 | locus YDL134C, strain PPH21, hits give low values 0.964 | locus YDL185W, strain tfp1, hits give low values 0.988 | locus YDL192W, strain arf1, hits give low values 0.985 | locus YDR001C, strain nth1, hits give low values 0.954 | locus YDR069C, strain doa4, hits give low values 0.913 | locus YDR101C, strain arx1, hits give low values 1.01 | locus YDR137W, strain rgp1, hits give low values 0.934 | locus YDR150W, strain NUM1, hits give low values 0.967 | locus YDR159W, strain sac3, hits give low values 0.925 | locus YDR162C, strain NBP2, hits give low values 0.954 | locus YDR195W, strain ref2 0.926 | locus YDR297W, strain sur2, hits give low values 0.967 | locus YDR318W, strain mcm21, hits give low values 0.999 | locus YDR334W, strain swr1, hits give low values 0.94 | locus YDR335W, strain msn5, hits give low values 0.961 | locus YDR363W, strain ESC2, hits give low values 0.975 | locus YDR388W, hits give low values 0.997 | locus YDR392W, strain spt3, hits give low values 1.01 | locus YDR502C, strain sam2, hits give low values 0.993 | locus YEL003W, strain gim4, hits give low values 0.978 | locus YEL037C, strain rad23, hits give low values 0.958 | locus YEL061C, strain CIN8 (second series), hits give low values 0.957 | locus YEL061C, strain CIN8, hits give low values 0.98 | locus YER002W, strain NOP16, hits give low values 0.99 | locus YER015W, strain faa2, hits give low values 0.975 | locus YER016W, strain bim1, hits give low values 0.964 | locus YER110C, hits give low values 0.967 | locus YER111C, strain swi4, hits give low values 0.973 | locus YER155C, strain BEM2 (second series), hits give low values 0.923 | locus YER155C, strain BEM2, hits give low values 0.998 | locus YER167W, strain BCK2, hits give low values 0.982 | locus YFR010W, strain ubp6, hits give low values 0.951 | locus YGL078C, strain dbp3, hits give low values 0.98 | locus YGL086W, strain mad1, hits give low values 0.966 | locus YGL167C, strain pmr1, hits give low values 0.939 | locus YGL173C, strain kem1, hits give low values 0.992 | locus YGL227W, strain vid30, hits give low values 0.937 | locus YGL240W, strain doc1, hits give low values 0.964 | locus YGL248W, strain PDE1, hits give low values 0.983 | locus YGL253W, strain hxk2, hits give low values 0.952 | locus YGR078C, strain PAC10, hits give low values 1.01 and 0.994 | locus YGR135W, strain pre9, hits give low values 0.989 | locus YGR229C, strain SMI1, hits give low values 1.01 | locus YGR252W, strain gcn5, hits give low values 0.911 | locus YHR013C, strain ard1, hits give low values 0.949 | locus YHR027C, strain rpn1, hits give low values 0.962 | locus YHR030C, strain SLT2, hits give low values 0.987 and 0.959 | locus YHR079C, strain IRE1 (second series), hits give low values 0.998 | locus YHR079C, strain IRE1, hits give low values 0.957 | locus YHR094C, strain hxt1, hits give low values 0.994 | locus YHR129C, strain ARP1, hits give low values 1 | locus YHR142W, strain chs7, hits give low values 0.965 | locus YHR200W, strain rpn10, hits give low values 1 | locus YIL066C, strain RNR3, hits give low values 0.985 | locus YIL073C, strain SPO22, hits give low values 0.959 | locus YIL125W, strain kgd1, hits give low values 0.983 | locus YIR030C, strain dcg1, hits give low values 0.981 | locus YJL092W, strain hpr5, hits give low values 0.963 | locus YJL095W, strain BCK1 (second series), hits give low values 0.96 | locus YJL095W, strain BCK1, hits give low values 1.03 and 0.994 | locus YJL115W, strain asf1, hits give low values 0.961 | locus YJL129C, strain trk1, hits give low values 0.963 | locus YJL134W, strain LCB3, hits give low values 0.984 | locus YJL154C, strain vps35, hits give low values 0.948 | locus YJL164C, strain tpk1, hits give low values 0.989 | locus YJL166W, strain qcr8, hits give low values 0.938 | locus YJL168C, strain set2, hits give low values 1 | locus YJL187C, strain SWE1 (second series), hits give low values 1 | locus YJL187C, strain SWE1, hits give low values 0.967 | locus YJR043C, strain POL32, hits give low values 1.02 | locus YJR066W, strain TOR1, hits give low values 0.926
